Results reported in the supplement of paper PMC3334620.
Over roughly 33,000 sequences, “E-score (-0.5 to 0.5)” has its median near -0.04; the highest 2% begin near 0.36. The sample as a whole holds a higher share of the highest values than the screen did.

Molecular target: T1, Hmlalpha2 (UniProt P0CY09)
T1 sequence: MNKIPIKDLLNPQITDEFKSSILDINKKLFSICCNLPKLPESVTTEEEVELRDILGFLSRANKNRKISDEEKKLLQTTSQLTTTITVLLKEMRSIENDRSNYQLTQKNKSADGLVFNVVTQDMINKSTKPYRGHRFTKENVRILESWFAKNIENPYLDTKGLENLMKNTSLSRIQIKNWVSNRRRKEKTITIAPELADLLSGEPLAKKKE
Assay: PBM E-score (8-mer binding enrichment) (E-score (-0.5 to 0.5)); higher = stronger / more preferred TF binding
Details: protein concentration: 200 nM; construct: GST-full length
Description: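 Universal 'all 10-mer' protein binding microarrays (Agilent AMADID 015681) probed with GST-tagged S. cerevisiae TFs (full-length or DBD) made by in vitro transcription/translation (PURExpress), about 100-200 nM. Bound TF was detected with fluorescent anti-GST. Each ungapped 8-mer (which stands for itself and its reverse complement) is scored by the PBM enrichment score (E-score), a modified Wilcoxon-Mann-Whitney statistic from -0.5 to +0.5, computed with the Universal PBM Analysis Suite. Scale: above 0.35 generally sequence-specific binding.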

Sequence | PBM E-score
ACATGGCG | 0.324
CACGTGTC | 0.25
CGTTGTAA | 0.368
CTTGTATC | 0.264
CACACGTC | 0.166
CACCGCTA | -0.0146
AAGGGCCT | -0.136
GAGCGCCA | -0.25
GGTATACA | 0.254
TGGTGACA | 0.087
CCATGAAC | -0.0422
ATTACAAT | 0.385
AGTGCAAT | 0.00712
ATTACAGC | 0.141
CTGTATTA | 0.191
CTACATAC | 0.327
GTACCCTA | -0.0877
ACCCTGCA | 0.0038
AAAACGTT | 0.0264
GTCCCTTA | -0.127
CCAACACA | 0.248
GCATGAAC | 0.104
AGACTAAA | -0.0357
GATGGTCC | -0.0351
ATGTAGTG | 0.332

Sequence | PBM E-score
AACATTGC | 0.191
AAAGAATC | -0.124
GATGTTTA | 0.223
AGCTCTAT | -0.102
CCATGTTA | 0.458
GCTATTCA | 0.0214
ACTTACAC | 0.378
ATTGTGTG | 0.112
ACACGGGA | 0.371
CGAATCGC | -0.169
CCGGGCAG | -0.165
AACCTCAA | 0.0617
GGGTGTAC | -0.0223
ATCATGAA | -0.0623
CCTGTGTA | 0.43
ACATAGCC | 0.231
ATGAGGCG | -0.102
ACTGCTCA | 0.0532
GAGATTCC | -0.218
CAACTACA | 0.316
ATAACATG | 0.452
ACACTTGA | -0.0396
GCGAAACC | 0.104
ACCTTGGC | -0.242
AGGTTAAT | 0.182

Sequence | PBM E-score
GAATTACA | 0.444
GCTGTGAA | 0.0585
CTAGACGA | -0.137
CATGTCAG | 0.314
AAACGATG | 0.0541
GAGTTCGC | -0.169
AACACGGA | 0.374
GATAAGAC | -0.0897
CCGGTGCA | -0.247
GGTAATAC | 0.173
ATTAATGA | 0.0848
CTTGTTAA | 0.414
ACTGTAAT | 0.251
AATTACAC | 0.467
ACATGGAT | 0.388
AACACACT | 0.313
ATTGTAAC | 0.221
ATCATGGG | -0.0934
AACAGGTT | 0.11
GTTACATA | 0.421
CACACAAG | 0.248
ATACACGC | 0.449
GGGGCCTA | -0.31
CCTTAAAC | -0.15
CAGTGTAC | 0.154

Sequence | PBM E-score
CCTGGGCG | -0.173
ATATGCTG | -0.0833
ACACGTTG | 0.35
TCAAGTAA | 0.265
ACGTTATC | 0.145
GCATGCGA | 0.0698
ACATGCAC | 0.36
GCCAGACA | -0.163
ATTAACCC | 0.0714
ACACGCAG | 0.313
AAGACGAT | 0.0721
TCGCTTAA | 0.0673
TACTCTCA | 0.103
CCGTTAAC | 0.0773
ACATATTG | 0.142
AGTCGGGA | -0.192
ATATGTAC | 0.337
ATAGTGGC | -0.192
AGACATGA | 0.275
AACAACAA | 0.306
CAAACACA | 0.334
ATGTCTTG | 0.0125
CCTCCCCA | -0.233
CTAACACC | 0.153
AATGTAGG | 0.0581

Sequence | PBM E-score
CGACATGA | 0.319
ATGTATAG | 0.362
CGTTATAA | 0.222
AGTCTGCC | -0.184
CTGTAGAC | 0.104
AGGTGTTG | -0.053
GGGGGGCA | -0.328
CAGATACC | -0.251
TGTAAGAA | 0.391
AAGCGTGA | -0.0159
ATTACGTG | 0.452
CGCGTGTC | 0.262
CGCTATAA | -0.00727
ACATGTAC | 0.412
ACATAACG | 0.368
CAATTACA | 0.445
ACTGTAAG | 0.0573
GTGGGCGA | -0.04
CTTAACAA | 0.307
CTCCTATC | -0.139
GCATTTCA | -0.082
AGCCCTCC | -0.312
ACTACACC | 0.166
GGAAGCTA | -0.236
GATGTTAA | 0.383

Sequence | PBM E-score
GATAAACA | 0.212
CATTACAG | 0.326
AGGAGAGG | -0.277
ACTTGGAT | 0.0128
GCACATGA | 0.0937
GAACACAA | 0.319
CCACACAC | 0.0345
AGCATCCC | -0.348
ATATAGGA | 0.0657
CTCAGAAG | -0.215
TATAAACA | 0.358
ACACTACA | 0.397
ACACACAC | 0.326
ATGGAGAG | -0.115
ATCGTGTG | 0.313
AACGCAGG | 0.0539
AAATTTAC | 0.375
TTACATAA | 0.474
ACGTACAG | 0.0878
GTACATAA | 0.377
CCAACACC | -0.206
AACTACAA | 0.242
CCCAATCC | -0.281
GAGCTCCC | -0.322
AGGTAAAA | 0.16

Sequence | PBM E-score
CTTGTAAC | 0.36
AGCCATCG | -0.171
ACAATTTA | 0.173
GCAAAGAC | -0.121
ACACGTCT | 0.368
ATCAACAC | 0.399
CGATGTTA | 0.353
ACGAGGAA | 0.0596
GTTTTACA | 0.408
ATACACGA | 0.432
CCGTGTAG | 0.452
ACCCTTAA | -0.0263
ACAAAGGG | -0.0246
ACTTTACT | 0.109
AGGTATTC | 0.139
AAGTAGTC | 0.0858
AAGGCCAC | -0.186
AACTAGGG | -0.094
CTCTACGC | 0.0772
GTTATCCA | 0.0731
TGTTATAA | 0.399
ACATATAT | 0.27
CTATGCTC | -0.27
ACATGCGC | 0.308
CCCTCAGA | -0.285

Sequence | PBM E-score
AGGTCGGA | -0.164
CTGTAGAA | 0.161
GCTGAAGC | -0.14
AAACATCA | 0.278
AAACATAA | 0.348
ATGTATTC | 0.443
TCAGAACA | 0.196
ACATGATC | 0.426
CAGTTTGC | -0.118
GCACGTAA | 0.348
CAGAGCTC | -0.142
ACGTGTAT | 0.402
ATTTACAG | 0.269
ATGAGGCC | -0.277
ATGTGTTC | 0.233
CTATAACA | 0.335
AATGCAGT | -0.00748
TAGGAGAA | 0.122
CGTGTTAG | 0.431
ATGCTGGC | 0.0473
AAGTAAAT | 0.341
GGCGGTCA | -0.283
CCGTTTAG | -0.0825
AGATGTTC | 0.0875
CGTGTAAC | 0.443

Sequence | PBM E-score
CGTGTTTA | 0.436
CACACGTG | 0.289
ACATGGGT | 0.382
CCGCGGCC | -0.192
GATGAAGC | -0.157
CGATGATA | 0.0847
AGCTCTTC | -0.21
CTTCTGCA | -0.0586
GGTGTAAC | 0.288
AAGTGTAC | 0.0982
TGTAATAA | 0.45
AAGTACAG | 0.0583
TACACGAA | 0.456
ACACGTAG | 0.351
AGATTACC | 0.0994
CACACAGC | 0.201
CGTACATA | 0.363
CGATTACG | 0.274
ACACACAG | 0.364
AATTTCAC | 0.0769
